# According to publication PMC10954555:
# Tests used:
# [1] = molecular target: Large ribosomal subunit protein uL1 (UniProt P62906); assay: cross-linking mass spectrometry; other
# [2] = molecular target: 60S ribosome subunit biogenesis protein NIP7 homolog (UniProt Q9Y221); assay: cross-link between two proteins; cross-linking mass spectrometry; other
# [3] = molecular target: Heat shock cognate 71 kDa protein (UniProt P11142); assay: other; cross-linking mass spectrometry; other
# [4] = molecular target: Stress-70 protein, mitochondrial (UniProt P38646); assay: cross-link between two proteins; cross-linking mass spectrometry; other
# [5] = molecular target: THO complex subunit 2 (UniProt Q8NI27); assay: other; cross-linking mass spectrometry; other
# [6] = molecular target: THO complex subunit 1 (UniProt Q96FV9); assay: cross-link between two proteins; cross-linking mass spectrometry; other
# [7] = molecular target: Transcription initiation factor TFIID subunit 5 (UniProt Q15542); assay: other; cross-linking mass spectrometry; other
# [8] = molecular target: Transcription initiation factor TFIID subunit 9 (UniProt Q16594); assay: other; cross-linking mass spectrometry; other
# [9] = molecular target: Transcription initiation factor TFIID subunit 9B (UniProt Q9HBM6); assay: other; cross-linking mass spectrometry; other
# [10] = molecular target: Transcription initiation factor TFIID subunit 12 (UniProt Q16514); assay: cross-link between two proteins; cross-linking mass spectrometry; other
# [11] = molecular target: ELAV-like protein 1 (UniProt Q15717); assay: other; affinity purification or IP with mass spectrometry; other
# [12] = molecular target: Heterogeneous nuclear ribonucleoprotein L (UniProt P14866); assay: cross-link between two proteins; affinity purification or IP with mass spectrometry; cross-linking mass spectrometry; other
# [13] = molecular target: DNA topoisomerase 3-alpha (UniProt Q13472); assay: cross-link between two proteins; cross-linking mass spectrometry; other
# [14] = molecular target: RecQ-mediated genome instability protein 1 (UniProt Q9H9A7); assay: as above
# [15] = molecular target: Heterogeneous nuclear ribonucleoprotein A0 (UniProt Q13151); assay: as above
# [16] = molecular target: Paired amphipathic helix protein Sin3a (UniProt Q96ST3); assay: as above
# [17] = molecular target: Pinin (UniProt Q9H307); assay: as above
# [18] = molecular target: Polyhomeotic-like protein 2 (UniProt Q8IXK0); assay: as above
# [19] = molecular target: Pre-mRNA-processing factor 19 (UniProt Q9UMS4); assay: as above
# [20] = molecular target: SAGA-associated factor 29 (UniProt Q96ES7); assay: as above
# [21] = molecular target: Sin3 histone deacetylase corepressor complex component SDS3 (UniProt Q9H7L9); assay: as above
# [22] = molecular target: Splicing factor 3A subunit 1 (UniProt Q15459); assay: as above
# [23] = molecular target: Transcription factor JunD (UniProt P17535); assay: as above
# [24] = molecular target: Transcription initiation factor TFIID subunit 3 (UniProt Q5VWG9); assay: as above
# [25] = molecular target: Transcription initiation factor TFIID subunit 9 (UniProt Q16594); assay: as above
# [26] = molecular target: Transcription initiation factor TFIID subunit 9B (UniProt Q9HBM6); assay: as above
# [27] = molecular target: Apoptotic chromatin condensation inducer in the nucleus (UniProt Q9UKV3); assay: cross-linking mass spectrometry; other
# [28] = molecular target: Protein lin-54 homolog (UniProt Q6MZP7); assay: cross-linking mass spectrometry; other
# [29] = molecular target: Protein lin-9 homolog (UniProt Q5TKA1); assay: cross-linking mass spectrometry; other
# [30] = molecular target: THO complex subunit 1 (UniProt Q96FV9); assay: cross-linking mass spectrometry; other
# [31] = molecular target: ATP-dependent chromatin remodeler CHD4 (UniProt Q14839); assay: other; cross-linking mass spectrometry; other
# [32] = molecular target: Metastasis-associated protein MTA1 (UniProt Q13330); assay: other; cross-linking mass spectrometry; other
# [33] = molecular target: Transcriptional repressor p66-alpha (UniProt Q86YP4); assay: other; cross-linking mass spectrometry; other
# [34] = molecular target: DNA topoisomerase 2-beta (UniProt Q02880); assay: other; cross-linking mass spectrometry; other
# [35] = molecular target: Heterogeneous nuclear ribonucleoprotein A/B (UniProt Q99729); assay: other; cross-linking mass spectrometry; other
# [36] = molecular target: Heterogeneous nuclear ribonucleoprotein Q (UniProt O60506); assay: other; cross-linking mass spectrometry; other
# [37] = molecular target: Histone H1.2 (UniProt P16403); assay: other; cross-linking mass spectrometry; other
# [38] = molecular target: Mediator of RNA polymerase II transcription subunit 17 (UniProt Q9NVC6); assay: other; cross-linking mass spectrometry; other
# [39] = molecular target: Methyl-CpG-binding domain protein 2 (UniProt Q9UBB5); assay: other; cross-linking mass spectrometry; other
# [40] = molecular target: Methylcrotonoyl-CoA carboxylase beta chain, mitochondrial (UniProt Q9HCC0); assay: other; cross-linking mass spectrometry; other
# [41] = molecular target: Probable ATP-dependent RNA helicase DDX23 (UniProt Q9BUQ8); assay: other; cross-linking mass spectrometry; other
# [42] = molecular target: Protein lin-54 homolog (UniProt Q6MZP7); assay: other; cross-linking mass spectrometry; other
# [43] = molecular target: RNA-binding protein EWS (UniProt Q01844); assay: other; cross-linking mass spectrometry; other
# [44] = molecular target: Scaffold attachment factor B1 (UniProt Q15424); assay: other; cross-linking mass spectrometry; other
# [45] = molecular target: Serine/arginine-rich splicing factor 1 (UniProt Q07955); assay: other; cross-linking mass spectrometry; other
# [46] = molecular target: Spindlin-1 (UniProt Q9Y657); assay: other; cross-linking mass spectrometry; other
# [47] = molecular target: THO complex subunit 7 (UniProt Q6I9Y2); assay: other; cross-linking mass spectrometry; other
# [48] = molecular target: Torsin-1A-interacting protein 1 (UniProt Q5JTV8); assay: other; cross-linking mass spectrometry; other
# [49] = molecular target: Transcription initiation factor TFIID subunit 12 (UniProt Q16514); assay: other; cross-linking mass spectrometry; other
# [50] = molecular target: Trifunctional enzyme subunit beta, mitochondrial (UniProt P55084); assay: other; co-fractionation; cross-linking mass spectrometry; other
# Chain of Transcription initiation factor TFIID subunit 12 (Q16514 whole entry): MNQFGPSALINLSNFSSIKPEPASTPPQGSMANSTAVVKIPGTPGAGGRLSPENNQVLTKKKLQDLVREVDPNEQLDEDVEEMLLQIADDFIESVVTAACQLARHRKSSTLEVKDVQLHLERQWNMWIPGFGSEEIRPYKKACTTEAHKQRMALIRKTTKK
# Chain of Transcription initiation factor TFIID subunit 9B (Q9HBM6 whole entry): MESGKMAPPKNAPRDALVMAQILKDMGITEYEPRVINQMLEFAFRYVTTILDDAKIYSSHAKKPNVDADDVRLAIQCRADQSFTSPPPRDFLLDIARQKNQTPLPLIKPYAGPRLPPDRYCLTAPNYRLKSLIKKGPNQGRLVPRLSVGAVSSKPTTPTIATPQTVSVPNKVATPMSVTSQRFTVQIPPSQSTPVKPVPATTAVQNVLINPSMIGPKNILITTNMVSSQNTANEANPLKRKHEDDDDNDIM
# Chain of Transcription initiation factor TFIID subunit 10, Q12962 (Q12962 whole entry): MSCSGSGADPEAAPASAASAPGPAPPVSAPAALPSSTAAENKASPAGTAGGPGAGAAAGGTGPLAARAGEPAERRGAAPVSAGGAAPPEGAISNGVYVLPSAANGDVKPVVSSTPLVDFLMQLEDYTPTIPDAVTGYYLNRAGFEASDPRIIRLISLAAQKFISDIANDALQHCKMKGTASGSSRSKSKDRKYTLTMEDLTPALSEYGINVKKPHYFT
# Chain of Transcription initiation factor TFIID subunit 9 (Q16594 whole entry): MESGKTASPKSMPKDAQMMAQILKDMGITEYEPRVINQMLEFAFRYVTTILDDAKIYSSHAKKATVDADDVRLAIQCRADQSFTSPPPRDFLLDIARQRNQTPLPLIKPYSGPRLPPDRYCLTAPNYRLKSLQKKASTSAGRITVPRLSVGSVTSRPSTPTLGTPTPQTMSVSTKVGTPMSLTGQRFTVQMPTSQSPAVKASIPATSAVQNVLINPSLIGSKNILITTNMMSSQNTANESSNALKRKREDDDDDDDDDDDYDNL
# Chain of Transcriptional repressor p66-alpha (Q86YP4 whole entry): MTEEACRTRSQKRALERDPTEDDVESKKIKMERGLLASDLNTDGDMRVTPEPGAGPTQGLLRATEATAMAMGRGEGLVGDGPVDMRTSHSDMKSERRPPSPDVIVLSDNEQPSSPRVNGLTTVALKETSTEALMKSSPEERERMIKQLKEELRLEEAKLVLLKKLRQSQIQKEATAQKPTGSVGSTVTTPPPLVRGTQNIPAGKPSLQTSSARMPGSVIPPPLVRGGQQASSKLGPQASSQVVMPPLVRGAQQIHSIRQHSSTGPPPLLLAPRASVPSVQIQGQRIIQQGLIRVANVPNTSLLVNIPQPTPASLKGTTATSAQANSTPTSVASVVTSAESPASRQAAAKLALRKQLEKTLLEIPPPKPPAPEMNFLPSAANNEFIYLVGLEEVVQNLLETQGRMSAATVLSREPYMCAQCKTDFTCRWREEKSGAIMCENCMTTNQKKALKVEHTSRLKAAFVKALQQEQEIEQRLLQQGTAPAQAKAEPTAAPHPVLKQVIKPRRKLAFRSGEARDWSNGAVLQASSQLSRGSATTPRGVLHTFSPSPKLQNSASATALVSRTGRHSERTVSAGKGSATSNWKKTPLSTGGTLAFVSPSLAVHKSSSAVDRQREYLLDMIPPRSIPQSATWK
# Chain of RecQ-mediated genome instability protein 1 (Q9H9A7 whole entry): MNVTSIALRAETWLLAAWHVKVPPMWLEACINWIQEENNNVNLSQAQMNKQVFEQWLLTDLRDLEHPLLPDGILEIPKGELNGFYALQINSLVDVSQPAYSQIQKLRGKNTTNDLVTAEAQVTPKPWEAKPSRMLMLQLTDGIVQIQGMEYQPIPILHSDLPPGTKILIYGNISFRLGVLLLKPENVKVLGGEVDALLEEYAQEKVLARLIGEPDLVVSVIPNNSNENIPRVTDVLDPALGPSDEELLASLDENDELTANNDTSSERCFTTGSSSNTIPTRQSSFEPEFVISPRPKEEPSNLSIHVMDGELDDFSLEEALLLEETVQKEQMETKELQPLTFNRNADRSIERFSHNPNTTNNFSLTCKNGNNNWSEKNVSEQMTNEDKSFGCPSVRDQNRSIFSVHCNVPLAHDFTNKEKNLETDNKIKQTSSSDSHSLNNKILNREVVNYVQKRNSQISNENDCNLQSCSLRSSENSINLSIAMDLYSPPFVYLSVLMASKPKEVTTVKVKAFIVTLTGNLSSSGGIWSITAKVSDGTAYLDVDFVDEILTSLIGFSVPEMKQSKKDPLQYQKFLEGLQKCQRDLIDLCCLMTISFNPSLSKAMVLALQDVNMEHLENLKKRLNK
# Chain of Endoplasmic reticulum chaperone BiP, P11021 (P11021 whole entry): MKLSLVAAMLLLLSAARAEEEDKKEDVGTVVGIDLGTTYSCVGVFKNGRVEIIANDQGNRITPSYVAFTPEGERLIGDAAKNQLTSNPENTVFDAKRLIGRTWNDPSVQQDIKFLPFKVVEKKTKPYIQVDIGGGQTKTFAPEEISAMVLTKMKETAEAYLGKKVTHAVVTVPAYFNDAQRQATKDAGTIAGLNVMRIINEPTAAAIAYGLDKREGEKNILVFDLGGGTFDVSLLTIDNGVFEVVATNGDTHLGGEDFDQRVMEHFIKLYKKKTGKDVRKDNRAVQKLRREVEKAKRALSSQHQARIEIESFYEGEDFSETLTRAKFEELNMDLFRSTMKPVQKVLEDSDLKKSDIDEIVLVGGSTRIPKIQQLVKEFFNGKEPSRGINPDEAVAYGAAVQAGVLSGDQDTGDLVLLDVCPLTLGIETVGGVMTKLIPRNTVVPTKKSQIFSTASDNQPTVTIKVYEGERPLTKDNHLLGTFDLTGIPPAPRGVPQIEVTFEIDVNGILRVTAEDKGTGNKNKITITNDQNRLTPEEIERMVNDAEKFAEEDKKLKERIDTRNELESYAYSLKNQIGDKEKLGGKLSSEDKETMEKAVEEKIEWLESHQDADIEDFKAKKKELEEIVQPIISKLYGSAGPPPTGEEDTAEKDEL
# Chain of THO complex subunit 1 (Q96FV9 whole entry, one chain of several): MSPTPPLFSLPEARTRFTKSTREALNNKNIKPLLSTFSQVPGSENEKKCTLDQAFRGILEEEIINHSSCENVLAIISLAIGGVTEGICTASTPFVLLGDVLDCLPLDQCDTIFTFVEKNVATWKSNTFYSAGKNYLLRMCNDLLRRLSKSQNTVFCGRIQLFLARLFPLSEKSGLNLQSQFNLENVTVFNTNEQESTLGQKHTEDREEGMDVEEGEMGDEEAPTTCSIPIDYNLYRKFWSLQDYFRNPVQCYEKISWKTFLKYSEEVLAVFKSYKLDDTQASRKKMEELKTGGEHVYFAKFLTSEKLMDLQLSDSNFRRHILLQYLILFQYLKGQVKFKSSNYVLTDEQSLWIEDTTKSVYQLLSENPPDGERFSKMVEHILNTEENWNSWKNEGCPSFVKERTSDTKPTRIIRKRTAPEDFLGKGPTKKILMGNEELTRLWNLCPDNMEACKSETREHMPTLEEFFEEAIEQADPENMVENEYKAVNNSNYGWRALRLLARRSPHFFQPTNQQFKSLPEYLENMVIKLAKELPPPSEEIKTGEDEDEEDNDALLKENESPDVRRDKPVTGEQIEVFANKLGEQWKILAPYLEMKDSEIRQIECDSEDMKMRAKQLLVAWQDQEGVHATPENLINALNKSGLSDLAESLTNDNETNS
# Chain of Protein lin-54 homolog (Q6MZP7 whole entry): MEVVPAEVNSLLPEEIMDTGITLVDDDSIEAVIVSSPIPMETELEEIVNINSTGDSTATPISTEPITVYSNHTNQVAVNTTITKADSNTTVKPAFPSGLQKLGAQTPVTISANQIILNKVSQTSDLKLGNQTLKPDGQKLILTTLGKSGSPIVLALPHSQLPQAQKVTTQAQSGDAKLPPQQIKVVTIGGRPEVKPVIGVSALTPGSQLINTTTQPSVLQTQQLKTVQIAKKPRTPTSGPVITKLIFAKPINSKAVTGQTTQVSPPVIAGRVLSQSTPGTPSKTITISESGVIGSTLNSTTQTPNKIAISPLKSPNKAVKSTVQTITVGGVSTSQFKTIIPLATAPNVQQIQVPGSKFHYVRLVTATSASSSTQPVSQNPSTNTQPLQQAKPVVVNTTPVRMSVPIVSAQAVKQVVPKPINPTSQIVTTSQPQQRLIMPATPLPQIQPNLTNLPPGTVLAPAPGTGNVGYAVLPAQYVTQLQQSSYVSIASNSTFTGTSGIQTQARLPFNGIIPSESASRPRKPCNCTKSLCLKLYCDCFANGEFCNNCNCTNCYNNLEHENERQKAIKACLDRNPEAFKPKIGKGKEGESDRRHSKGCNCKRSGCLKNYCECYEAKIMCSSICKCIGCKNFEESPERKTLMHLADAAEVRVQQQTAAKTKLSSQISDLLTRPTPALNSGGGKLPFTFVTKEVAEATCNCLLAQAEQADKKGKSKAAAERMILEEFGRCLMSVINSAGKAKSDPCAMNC
# Chain of Heterogeneous nuclear ribonucleoprotein A0 (Q13151 whole entry): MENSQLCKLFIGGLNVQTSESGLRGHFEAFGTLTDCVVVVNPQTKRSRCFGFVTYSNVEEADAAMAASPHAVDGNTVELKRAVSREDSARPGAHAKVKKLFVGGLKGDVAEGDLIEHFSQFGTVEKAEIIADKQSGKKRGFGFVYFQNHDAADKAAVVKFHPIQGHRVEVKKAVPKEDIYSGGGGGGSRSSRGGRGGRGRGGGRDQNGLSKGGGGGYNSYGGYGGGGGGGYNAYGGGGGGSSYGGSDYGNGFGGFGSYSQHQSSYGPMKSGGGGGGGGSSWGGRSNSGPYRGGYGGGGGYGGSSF
# Chain of Sin3 histone deacetylase corepressor complex component SDS3 (Q9H7L9 whole entry, one chain of several): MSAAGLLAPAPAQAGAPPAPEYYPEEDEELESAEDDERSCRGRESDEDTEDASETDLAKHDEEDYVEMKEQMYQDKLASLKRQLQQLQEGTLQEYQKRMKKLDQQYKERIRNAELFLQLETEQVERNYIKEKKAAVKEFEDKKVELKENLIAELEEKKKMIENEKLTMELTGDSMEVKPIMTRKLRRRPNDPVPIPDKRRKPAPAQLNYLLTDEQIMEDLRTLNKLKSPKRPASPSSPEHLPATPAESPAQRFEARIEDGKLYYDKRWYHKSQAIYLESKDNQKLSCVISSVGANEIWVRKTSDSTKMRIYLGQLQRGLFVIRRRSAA
substance,measurement,setting,value
"28S rRNA (cytosine(4447)-C(5))-methyltransferase, P46087",listed as a hit,[1],yes
same,listed as a hit,[2],yes
"Endoplasmic reticulum chaperone BiP, P11021",listed as a hit,[3],yes
same,listed as a hit,[4],yes
"THO complex subunit 7, Q6I9Y2",listed as a hit,[5],yes
same,listed as a hit,[6],yes
"Transcription initiation factor TFIID subunit 4, O00268",listed as a hit,[7],yes
same,listed as a hit,[8],yes
same,listed as a hit,[9],yes
same,listed as a hit,[10],yes
"Heterogeneous nuclear ribonucleoproteins C1/C2, P07910",listed as a hit,[11],yes
same,listed as a hit,[12],yes
"RecQ-like DNA helicase BLM, P54132",listed as a hit,[13],yes
same,listed as a hit,[14],yes
"Heterogeneous nuclear ribonucleoproteins A2/B1, P22626",listed as a hit,[15],yes
"Heterogeneous nuclear ribonucleoprotein A1, P09651",listed as a hit,[15],yes
"Histone deacetylase complex subunit SAP30, O75446",listed as a hit,[16],yes
"RNA-binding protein with serine-rich domain 1, Q15287",listed as a hit,[17],yes
"E3 ubiquitin-protein ligase RING1, Q06587",listed as a hit,[18],yes
"Pre-mRNA-splicing factor SPF27, O75934",listed as a hit,[19],yes
"DNA topoisomerase 3-alpha, Q13472",listed as a hit,[14],yes
"Transcriptional adapter 3, O75528",listed as a hit,[20],yes
"Breast cancer metastasis-suppressor 1-like protein, Q5PSV4",listed as a hit,[21],yes
"Paired amphipathic helix protein Sin3a, Q96ST3",listed as a hit,[21],yes
"Splicing factor 3B subunit 2, Q13435",listed as a hit,[22],yes
"Cyclic AMP-dependent transcription factor ATF-2, P15336",listed as a hit,[23],yes
"Transcription initiation factor TFIID subunit 10, Q12962",listed as a hit,[10],yes
same,listed as a hit,[24],yes
same,listed as a hit,[25],yes
"Transcription initiation factor TFIID subunit 12, Q16514",listed as a hit,[25],yes
same,listed as a hit,[26],yes
"Histone deacetylase complex subunit SAP18, O00422",listed as a hit,[27],yes
"Protein lin-52 homolog, Q52LA3",listed as a hit,[28],yes
same,listed as a hit,[29],yes
"THO complex subunit 2, Q8NI27",listed as a hit,[30],yes
"Metastasis-associated protein MTA2, O94776",listed as a hit,[31],yes
same,listed as a hit,[32],yes
same,listed as a hit,[33],yes
"DNA topoisomerase 2-alpha, P11388",listed as a hit,[34],yes
"Heterogeneous nuclear ribonucleoprotein U, Q00839",listed as a hit,[35],yes
"Heterogeneous nuclear ribonucleoprotein R, O43390",listed as a hit,[36],yes
"Histone H1.3, P16402",listed as a hit,[37],yes
"Mediator of RNA polymerase II transcription subunit 6, O75586",listed as a hit,[38],yes
"Transcriptional repressor p66-beta, Q8WXI9",listed as a hit,[39],yes
"Methylcrotonoyl-CoA carboxylase subunit alpha, mitochondrial, Q96RQ3",listed as a hit,[40],yes
"CD2 antigen cytoplasmic tail-binding protein 2, O95400",listed as a hit,[41],yes
"Protein lin-9 homolog, Q5TKA1",listed as a hit,[42],yes
"RNA-binding protein FUS, P35637",listed as a hit,[43],yes
"Scaffold attachment factor B2, Q14151",listed as a hit,[44],yes
"Serine/arginine-rich splicing factor 3, P84103",listed as a hit,[45],yes
"Spindlin interactor and repressor of chromatin-binding protein, Q9BUA3",listed as a hit,[46],yes
"THO complex subunit 5, Q13769",listed as a hit,[5],yes
same,listed as a hit,[47],yes
"Prelamin-A/C, P02545",listed as a hit,[48],yes
"Transcription initiation factor TFIID subunit 5, Q15542",listed as a hit,[49],yes
same,listed as a hit,[9],yes
"Transcription initiation factor TFIID subunit 6, P49848",listed as a hit,[9],yes
"ATP-dependent chromatin remodeler CHD4, Q14839",listed as a hit,[33],yes
"Trifunctional enzyme subunit alpha, mitochondrial, P40939",listed as a hit,[50],yes
